Assay results as given in PubChem BioAssay AID686978 (National Center for Advancing Translational Sciences (NCATS), 2013).
Out of some 420,000 compounds screened, about 64,000 (15%) were called active. About 27% were inconclusive and are not listed. The call rests on the fitted dose curve; in most records, active means well fitted inhibition curve with a large enough effect; inconclusive means small, poorly fitted or top-dose-only effect; inactive means flat fitted curve, though single readings scatter. Only a sample is shown.

Experiment: qHTS for Inhibitors of human tyrosyl-DNA phosphodiesterase 1 (TDP1): qHTS in cells in absence of CPT; further: nearly all actives have a fitted effect of over 55% in size
Details: DT40 Tdp1-/- hTDP1 cells, no CPT, ATP luminescence, 48 h; activity change, negative = growth inhibition: at 46.2 µM (top of the series)
How it was run: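 Growth of hTDP1-complemented DT40 Tdp1-knockout cells is measured by ATP luminescence after at least 48 hr compound exposure at 37 °C, with DMSO substituting for the 20 nM CPT used in the parallel screen.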
On the % scale 0 is the no-effect control and ±100 the full control effect; potency means the concentration at half of the fitted maximal effect.

Row | Structure (SMILES) | activity change, negative = growth inhibition | Potency
1 | Cc1nc(NC(CC(C)C)C(=O)O)c2nc(C)oc2n1 (stereo not drawn) | 6.87% (inactive) | 
2 | Cc1cc(C)cc(NC(=O)Cc2csc(C)n2)c1 | -0.897% (inactive) | 
3 | COc1c(C=O)c(CCN(C)C(=O)c2ccc(F)cc2)cc2c1OCO2 | -2.12% (inactive) | 
4 | COc1ccc(NC(=O)c2cnc(NS(=O)(=O)c3ccccc3)nc2)cc1 | -14.2% (inactive) | 
5 | CSCCC(=O)N1CCCC(CNC(=O)c2ccccc2Cl)C1 (stereo not drawn) | -18.6% (inactive) | 
6 | O=C1/C(=C\c2cccnc2)CN(Cc2ccccc2)C/C1=C\c1cccnc1 |  | 1.64 µM (active)
7 | COc1ccc(CCN2CC(C(=O)OCC(=O)NCc3ccccc3Cl)CC2=O)cc1OC (stereo not drawn) | 26.6% (inactive) | 
8 | CN(C)/C=C(/C(=O)c1ccccc1Cl)S(C)(=O)=O | -2.14% (inactive) | 
9 | CN1CCC2(CC1)NC(=O)NC2=O | -11.8% (inactive) | 
10 | O=C(CCCCCn1c(=O)[nH]c2ccccc2c1=O)NCCc1c[nH]c2ccccc12 | -21% (inactive) | 
11 | COc1ccc(-c2cc(C(=O)N(C)Cc3ccccc3)c3ccccc3n2)cc1 |  | 14.6 µM (active)
12 | O=C(CN1CCN(c2ccc(O)cc2)CC1)Nc1cc(S(=O)(=O)N2CCOCC2)ccc1Cl |  | 13 µM (active)
13 | COc1ccc(C(CC(=O)O)NC(=O)Cc2ccccc2)cc1 (stereo not drawn) | -1.16% (inactive) | 
14 | Cc1cccc(-c2noc(-c3ccc(F)cc3)n2)c1 | 1.15% (inactive) | 
15 | CS(=O)(=O)N1CCN(C(=O)CSc2ccccc2)CC1 | -5.6% (inactive) | 
16 | CCOC(=O)N1CCN(C(=O)Cc2ccc(-n3c(=S)[nH]c4ccccc4c3=O)cc2)CC1 | -15.2% (inactive) | 
17 | CCC(CC)c1nnc(NC(=O)C2=COCCO2)s1 | 2.02% (inactive) | 
18 | CN(Cc1ccco1)c1ncncc1-c1ccoc1 | -6.14% (inactive) | 
19 | C=C(C)CNc1cc(S(=O)(=O)N2CCOCC2)ccc1Oc1ccccc1 |  | 20.6 µM (active)
20 | Cc1nc2ccccc2n1CC(=O)N/N=C/c1cccs1 | -6.77% (inactive) | 
21 | O=C(NCCN1CCOC1=O)C1CCC(=O)N(CCc2ccc(Cl)cc2)C1 (stereo not drawn) | 2.23% (inactive) | 
22 | CC(C)OCCCNC(=O)C1CC(=O)N(C2CCCCCCC2)C1 (stereo not drawn) | -2.8% (inactive) | 
23 | O=C(NNC(=O)c1cccnc1)Nc1ccccc1 | -3.5% (inactive) | 
24 | CC(OC(=O)CNC(=O)c1cccc(F)c1)C(=O)NC1CCCCC1C (stereo not drawn) | 3.97% (inactive) | 
25 | Cc1ccc(C(=O)NCC(=O)OCC(=O)NC2CCCCCCC2)cc1 | 8.07% (inactive) | 
26 | COc1ccc(OC)c(CCNC(=O)CCn2ccc3cc(S(=O)(=O)N4CCCC4)ccc32)c1 | -2.31% (inactive) | 

Row | Structure (SMILES) | activity change, negative = growth inhibition | Potency
27 | Cc1nc2ccc(S(=O)(=O)NCC(=O)O)cc2s1 | -26.2% (inactive) | 
28 | O=C(Nc1ccc2c(c1)OCO2)C1CC1(Cl)Cl (stereo not drawn) | -18.3% (inactive) | 
29 | Cc1cc(Br)cn2c(Cc3cccc(F)c3)c(-c3cccc(Br)c3)nc12 |  | 23.1 µM (active)
30 | COC(=O)c1cn(-c2ccccc2)nc1-c1cccnc1 | 0.365% (inactive) | 
31 | CC(=O)OC1CCC2(O)CC1(C)CCC1C2CC1(C)C (stereo not drawn) | -13.3% (inactive) | 
32 | CCOC(=O)C1=NNC2(c3ccc(Cl)cc3)C(=O)N(c3cc(C)cc(C)c3)C(=O)C12 (stereo not drawn) | -6.76% (inactive) | 
33 | CCOC(=O)c1ccccc1NS(=O)(=O)c1ccc(OC)cc1 |  | 14.6 µM (active)
34 | CC1(C)CC(=O)C2=C(C1)NCN(CCCN1CCOCC1)C2 | -11.2% (inactive) | 
35 | COc1ccc(/C=C/C(=O)c2cc(Br)ccc(=O)c2O)cc1 |  | 20.6 µM (active)
36 | CCC(C)(C)n1nnnc1C(c1ccccc1OC)N1CCSCC1 (stereo not drawn) | -21% (inactive) | 
37 | CCCCCC(=O)N1CCN(S(=O)(=O)c2ccc3c(c2)OCCCO3)CC1 | -29% (inactive) | 
38 | CCOCCOC(=O)C1=C(C)NC(=O)NC1c1ccc2c(c1)OCO2 (stereo not drawn) | 5.25% (inactive) | 
39 | CN(C(=O)c1ccccn1)c1nnc(-c2ccccn2)s1 | -6.67% (inactive) | 
40 | CC(c1ccccn1)N(CCN(C)C)C(=S)Nc1ccccc1F (stereo not drawn) | -10.4% (inactive) | 
41 | O=C1CCC[C@@H]2C[C@@]3(C[C@@H]4CCN1[C@H]24)Nc1ccccc1NC3=NCc1ccccc1 | -4.08% (inactive) | 
42 | Cc1csc(NC(=O)c2ccc(-c3ccc(Cl)cc3Cl)o2)n1 |  | 5.17 µM (active)
43 | NC(=O)CN1CCCC1c1ccc2c(c1)OCCO2 (stereo not drawn) | -8.83% (inactive) | 
44 | Cc1cc(C)c(NC(=O)c2cc3sc(Cl)cc3n2C)c(C)c1 | -14.2% (inactive) | 
45 | Cc1ccc(CNC(=O)CCCNC(=O)c2ccc(Cl)cc2)n1C | -3.81% (inactive) | 
46 | CC(C)(C)NC(=O)C(=O)NCc1ccncc1 | -15.4% (inactive) | 
47 | COc1cc(C)ccc1OCC(=O)OCC(=O)c1ccc[nH]1 | -12.9% (inactive) | 
48 | CSc1ccc(S(=O)(=O)NCC(=O)OCC(=O)NC2(C#N)CCCCC2)cc1[N+](=O)[O-] | -9.24% (inactive) | 
49 | Oc1ccccc1/C=N/n1c(-c2cccs2)n[nH]c1=S | -9.3% (inactive) | 
50 | COc1ccc(C(=O)NC(=S)Nc2ccc(N3CCCC3)cc2)cc1OC |  | 8.2 µM (active)
51 | CCC(=O)Nc1ccc(C(=O)Nc2ccc3c(c2)C(=O)N(CC2CCCO2)C3=O)cc1 (stereo not drawn) | -10.2% (inactive) | 
52 | CC(=O)N/N=C/c1cc2c(cc1[N+](=O)[O-])OCO2 | -10.1% (inactive) | 

Row | Structure (SMILES) | activity change, negative = growth inhibition | Potency
53 | Cc1c(OC(C)C(=O)NCC2CCC(C(=O)O)CC2)ccc2c1oc(=O)c1ccccc12 (stereo not drawn) | -23.1% (inactive) | 
54 | CCCCC(CC)CNC(=O)C1CCN(S(=O)(=O)c2cccc3nsnc23)CC1 (stereo not drawn) | -26.8% (inactive) | 
55 | COc1ccc(CCNC(=O)c2ccc(CS(=O)(=O)c3ccc(Br)cc3)o2)cc1OC |  | 14.6 µM (active)
56 | O=C(Nc1c(-c2ccccc2)nc2c(Br)cc(Br)cn12)c1ccco1 | -16.2% (inactive) | 
57 | COC(=O)C(C)Sc1ccc2nnc(-c3cccc(F)c3)n2n1 (stereo not drawn) | -17.7% (inactive) | 
58 | Cc1c(C=O)c2ccccn2c1C(=O)c1ccncc1 | -25.4% (inactive) | 
59 | CCC(CC)c1nn2cc(-c3ccccc3)nc2s1 | -10.9% (inactive) | 
60 | Cc1cccc(N2CCN(C(=O)c3cc4c(=O)[nH]c5ccccc5c4n3C)CC2)c1C |  | 18.4 µM (active)
61 | Cc1ccc(NC(=O)CN(C)C(=O)COC(=O)c2nccnc2N)cc1 | -17.6% (inactive) | 
62 | CC(C)C(NC(=O)c1ccc(Cl)cc1)C(=O)O (stereo not drawn) | 7.61% (inactive) | 
63 | CNC(=S)N/N=C/c1cn(Cc2ccc(C)cc2)c2ccccc12 |  | 18.4 µM (active)
64 | Cc1cccc(N2CCN(C(=O)c3ccc(Nc4nc5ccccc5n5nnnc45)cc3)CC2)c1C | -10.5% (inactive) | 
65 | CC1Oc2ccccc2N(Cc2cccnc2)C1=O (stereo not drawn) | -1.68% (inactive) | 
66 | O=C(Nc1ccccc1C(=O)N1CCOCC1)c1ccc(Cl)cc1 | 4.37% (inactive) | 
67 | O=C(Nc1cc(Cl)ccc1N1CCOCC1)c1ccc(N2CCCC2=O)cc1 | -29% (inactive) | 
68 | CC(C)(C)c1ccc(CN2C(=O)c3ccccc3S2(=O)=O)cc1 |  | 20.6 µM (active)
69 | COc1ccc(OC)c(-c2csc(NC(=O)C3=NNC(=O)CC3)n2)c1 |  | 13 µM (active)
70 | CC(=O)NC(CC(=O)O)c1ccc(F)cc1 (stereo not drawn) | -8.86% (inactive) | 
71 | C/C=C(/C)C(=O)OC1Cc2c(ccc3ccc(=O)oc23)OC1(C)C (stereo not drawn) | -0.964% (inactive) | 
72 | COc1ccc(CN(CC(=O)NC2CCCC2)C(=O)CCC(=O)Nc2cc(C)on2)cc1 | -10.2% (inactive) | 
73 | COc1ccc(N2CCN(CCCNC(=O)C3CCN(S(=O)(=O)N4CCOCC4)CC3)CC2)cc1 | -21.8% (inactive) | 
74 | COc1ccc([C@H]2CC(=O)C=C(c3ccc(CO)cc3)C2)cc1 | -19.7% (inactive) | 
75 | COCC1CCCN(Cc2ccc3c(c2)CN(C(=O)c2ccnn2C)CCO3)C1 (stereo not drawn) | -5.47% (inactive) | 
76 | O=C(c1ccccc1)c1ccc(OC(=O)N2CCCC2)cc1 | -25% (inactive) | 
77 | CCN(CCCCOC(=O)c1ccc(OC)c(OC)c1)C(C)Cc1ccc(OC)cc1 (stereo not drawn) | -25% (inactive) | 
78 | COC(=O)C(C)NC(=O)COc1ccc2ccccc2c1 (stereo not drawn) | -13.9% (inactive) | 

Row | Structure (SMILES) | activity change, negative = growth inhibition | Potency
79 | Nc1nc(SCC(=O)NNc2c(Cl)cc(Cl)cc2Cl)n[nH]1 | -10% (inactive) | 
80 | COc1cccc(NC(=S)C(C#N)=C2N(C)c3ccccc3N2C)c1 | 3.59% (inactive) | 
81 | Cc1cc(C)c2c(NC(=O)C3CC3)nn(C)c2n1 | 13.9% (inactive) | 
82 | O=S1(=O)C[C@@H](N2CCN(CCO)CC2)[C@H](COCc2ccccc2)N1 | 20.9% (inactive) | 
83 | COc1cc(OC)c(C(=O)Nc2ccc(N(C)C)cc2)cc1OC | -23.2% (inactive) | 
84 | Cc1ccccc1Nc1nnc(SCC(=O)c2cc3ccccc3o2)s1 | -103% (inactive) | 
85 | COc1cc(C(=O)N(Cc2ccc(C(C)C)cc2)C2CCS(=O)(=O)C2)cc(OC)c1OC (stereo not drawn) | -18.9% (inactive) | 
86 | CCc1noc(C)c1C(=O)OCC(=O)c1ccc(NC(=O)CC(C)C)cc1 |  | 25.9 µM (active)
87 | COc1cccc(NC(=S)N(Cc2ccc(C)cc2)Cc2ccccn2)c1 | -29.4% (inactive) | 
88 | S=c1[nH]nc(-c2ccccc2)n1/N=C/c1c[nH]c2ccccc12 |  | 6.51 µM (active)
89 | Clc1ccccc1-c1cc(COc2ccc3ccccc3c2)no1 | -29.6% (inactive) | 
90 | COc1ccc(-c2ocnc2C(=O)Nc2ccc3c(c2)CCC3)cc1 | -22.7% (inactive) | 
91 | C/C(=N\NC(=O)c1ccoc1C)c1ccccc1O |  | 11.6 µM (active)
92 | COCCn1nnnc1CN1CCC(NC(=O)Nc2cccc(OC)c2)CC1 | -6.87% (inactive) | 
93 | COc1ccc(S(=O)(=O)N2CCN(C(=O)c3cccs3)CC2)cc1OC | -24.8% (inactive) | 
94 | CCOc1ccccc1/C=c1\sc2nc(-c3ccco3)nn2c1=O | -27.5% (inactive) | 
95 | O=C(CCCl)Nc1ccc(S(=O)(=O)NCc2ccco2)cc1 | -4.87% (inactive) | 
96 | CCOc1ccc(N(CC)C(=O)c2cc3c(=O)oc4ccccc4c3s2)cc1 |  | inactive
97 | Cc1c(S(=O)(=O)N2CC(C)CC(C)C2)c(=O)n(C)c(=O)n1C (stereo not drawn) | 6.33% (inactive) | 
98 | CC(C)(C)N1CC(c2nc3ccccc3n2Cc2ccc(F)cc2)CC1=O (stereo not drawn) | -19.4% (inactive) | 
99 | CCCC(=O)Nc1ccc(C(=O)N/N=C/c2ccc[nH]2)cc1 | -23.6% (inactive) | 
100 | Cc1ccc(S(=O)(=O)N(CC(=O)Nc2cccc([N+](=O)[O-])c2)Cc2ccc(Cl)cc2)cc1 |  | 25.9 µM (active)
101 | CCOc1ccc(CNC(=O)C2CCCN(c3nnc(C)c4c(C)n(-c5ccccc5)nc34)C2)cc1 (stereo not drawn) |  | 18.4 µM (active)
102 | CC(C)Oc1ccc(Cc2n[nH]c(=S)n2Cc2ccccc2)cc1Cl | -21.3% (inactive) | 
103 | Cc1ccc2nc(-c3ccc(C)c(NC(=O)Cc4ccccc4)c3)oc2c1 | -6.56% (inactive) | 
